Screening results as filed in PubChem.
Many of the other results were omitted from the sample, so hits are more common in it than they were.
Pf Dd2 inh = qHTS Primary assay for Inhibitors of Plasmodium falciparum Dd2 growth in vitro; P. falciparum Dd2 growth, SYBR Green, 72 h; Potency, µM (series often up to 28.9 µM), without a hit: at the top dose activity, negative = inhibition, actives largely listed as inhibitors; hit rate 4.3% among 120,000; active means well fitted inhibition curve with a large enough effect;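 further: plate controls were DMSO vehicle for no effect and reference drug for full effect; nearly all actives have a fitted effect of over 65% in size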
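Readout: SYBR Green fluorescence, 485 nm excitation, 535 nm emission, after ~16 h lysis at 37C. Before that, Dd2-infected red cells (2.5% hematocrit) grew 72 h with compound, 29 uM top final concentration.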
The depositor's hits bear a star; i = inactive; [ ] = another dose, or the depositor's remark. Potency means the concentration at half of the fitted maximal effect.

SMILES	Pf Dd2 inh
CN(C)C(=O)c1c(NC(=O)c2ccccc2F)sc2c1CCCC2	6%
C=CCNC(=O)N[C@H]1CCN2C(=O)c3cc(-c4ccccc4F)ccc3NC(=O)[C@@H]2C1	-6%[44.1 µM]
O=C(CCc1nc2cccnc2n1Cc1cccs1)Nc1cccc(Cl)c1	11µM*
O=C(CCCn1ccnc1)N1CCn2nc(C(O)Cc3ccccc3)cc2C1 (configuration not stated)	-3%
N#Cc1cccc(CN2CCOC[C@H](O)C2)c1	-2%[44.1 µM]
O=C(c1ccccc1)N1CCC(N(C(=O)C2CC2)C2CCOCC2)CC1	39%
Cc1cccc(-n2nnnc2S(C)(=O)=O)c1	11µM*
O=C(CCc1conc1-c1ccc(F)cc1)NCC1CCCO1 (configuration not stated)	i
Cc1c(-c2ccccc2)n(-c2ccccc2O)c2nc3c(c(=O)n(C)c(=O)n3C)n12	3.2µM*
CN1C(=O)CCCCC1C(=O)N1CCCC1 (configuration not stated)	i
COc1ccc(S(=O)(=O)N2CCc3c(C(=O)Nc4cccc(C)c4)cccc32)cc1	i
COc1ccc(CC(=O)N2CCOC[C@H](Oc3ccc(OC)cc3)C2)cc1	-9%[44.1 µM]
Cn1cc(CN2C[C@@H]3C[C@H]2C(=O)N(CC2CC2)c2ccccc2O3)c2ccccc21	-1%[44.1 µM]
NCCCC(=O)N1CCCC(N2CCN(c3cccc(C(F)(F)F)c3)CC2)C1 (configuration not stated)	-7%
Cc1cccc2c1N(Cc1ccccc1OCCC(C)C)C(=O)C2=O	10µM*
CCc1ccc(CN2CC(C(=O)NCc3ccncc3)C3(CCOCC3)C2)cc1 (configuration not stated)	-10%
C[C@@H]1C(=O)O[C@H]2[C@H]1CC[C@@]1(C)Cc3sc(NC(=O)COCC(=O)O)nc3[C@@H](C)[C@H]21	i
COC(=O)c1ccc2nc(C[C@@H]3C[C@@H](C(C)C)[C@H](CNC(=O)[C@@H]4CCCC[C@@H]4C(=O)O)C=C3C)[nH]c2c1	-13%
Cc1ccc(-c2cccc(C(=O)N3CCCC(O)(CN4CCCC4)C3)c2)o1 (configuration not stated)	11µM*
CNC(=O)Nc1cccn2nc(-c3ccccc3)nc12	i
COc1ccccc1OCCNC(=O)c1cc2n(n1)CC(c1ccc(Cl)cc1)OC2 (configuration not stated)	-30%
Clc1ccc(CN2CCN(c3ncnc4sc5c(c34)CCCC5)CC2)cc1Cl	44%
Cc1ccccc1Cn1cnc2c(oc3ccccc32)c1=O	8.9µM*
O=C(NCc1cccnc1)C1CCC(=O)N(Cc2cccc(C(F)(F)F)c2)C1 (configuration not stated)	-4%
CCC(=O)N(C1CCOCC1)C1CCN(Cc2cccc(F)c2F)CC1	i
SMILES	Pf Dd2 inh
COc1ccc(CSc2nc3ccncc3n2CC(=O)Nc2cc(C)cc(C)c2)cc1	49%
Cc1ccc(-c2nnc(C3CN(C(=O)Cc4cccc(F)c4)CC34CCOCC4)o2)cc1 (configuration not stated)	i
COC(=O)CNC(=O)c1ccc2nccn2c1	19%[44.1 µM]
O=C(Cn1nc2n(c1=O)CCCCC2)NCCC1=CCCCC1	-48%
COc1cc(OC)c(NC(=O)c2ccc3c(Cl)c4c(nc3c2)CCCC4)cc1Cl	14%
CCN(CC)C(=O)c1sc2c(c1C)c(=O)n(CCc1ccccc1)c(=O)n2Cc1ccc(F)cc1Cl	10µM*
CC(C)(C)CN1CCOC[C@H]1c1ncc(-c2ccccc2)[nH]1	i
CCn1ncc(N2CCC(NC(=O)CCC3CCCCC3)CC2)cc1=O	i
Cc1cccc(Nc2nc(N)nc(N)c2S(=O)(=O)c2ccccc2)c1	i
Cc1ccc(-c2cc(C(=O)N3CCC(Cc4nncn4C(C)C)CC3)c3ccccc3n2)cc1C	5µM*
CN(C)CCNC(=O)c1nc2nc(-c3ccccc3)c(Nc3ccc(F)cc3)cc2n1C	7.1µM*
COc1cccc(CNC(=O)CCC2CCN(S(=O)(=O)c3ccc(C)cc3)CC2)c1	-24%
CCC(C)NC(=O)c1ccc2c(c1)N(Cc1cccc(Cl)c1)C(=O)c1ccccc1S2=O (configuration not stated)	-23%
Cc1ccc2nc3n(c2c1)[C@@H](CNC(=O)NC(C)C)COC3	i
CC(C)NC(=O)CN1C(=O)NC2(CCC(C(C)(C)C)CC2)C1=O (configuration not stated)	i
CCn1cc(S(=O)(=O)c2cccc(Cl)c2)c(=O)c2cc(F)c(N3CCC(C)CC3)cc21	i
CC(NC(=O)c1cccc(Nc2nc3ccccc3n3nnnc23)c1)c1ccccc1 (configuration not stated)	5%
Cc1cc(C)cc(-c2ccc(C=O)cc2)c1	-11%[44.1 µM]
O=C1NC2(CCCN(Cc3ccc(OC(F)(F)F)cc3)C2)COc2ccccc21 (configuration not stated)	i
CC(=O)N1CCC(C(=O)N[C@H](Cc2ccccn2)C2CC(O)C2)CC1 (some centres not stated)	-13%
COc1ncccc1-c1cc(-c2c(C)noc2C)c2cncn2c1	10µM*
CCc1ccc(NC(=O)CSc2nccn2-c2cccc(C)c2C)cc1	24%
O=C1CC(c2ccccc2)N(Cc2ccncc2)CCCN(C(=O)C2CCCCC2)CCN1 (configuration not stated)	-26%
Cc1ccc(C(=O)N2CC(N(C)c3ccccc3C)C2)cc1	-12%[44.1 µM]
COC1C(=O)N(C2CCN(C(=O)c3cccnc3)CC2)C12CCOCC2 (configuration not stated)	12%
SMILES	Pf Dd2 inh
COc1ccccc1NC(=O)c1c(NC(=O)COc2ccccc2)sc2c1CCCCC2	-3%
CCCNC(=O)N(C1CCOCC1)C1CCN(S(=O)(=O)c2cn(C)cn2)CC1	-1%
CCCCN(C)CCCNC(=O)c1ccc2nc(N3CCCCC3)sc2c1	8.9µM*
COc1ccc(Nc2nc3c(S(=O)(=O)c4ccccc4)nnn3c3ccc(Cl)cc23)cc1OC	7%
CCOC(=O)c1ccc(NC(=O)CN2C(=O)C(C)(C)c3ccccc32)cc1	15%
CN(C)C(=O)N1CCC2(CC1)CN(C(=O)c1cccc3[nH]ccc13)Cc1ccccc1O2	-28%
Cn1nc(-c2ccc(C(=O)Nc3cccc(C(F)(F)F)c3)cc2)c2ccccc2c1=O	3%
COc1ccccc1C(=O)N1CCc2nc(C(C)C)nc(-c3ccc(Cl)cc3)c2CC1	-28%
CCOc1ccccc1CN(CCc1ccc2c(c1)OCO2)Cc1cc(OC)c(OC)cc1OC	4µM*
